From PubChem BioAssay (NCATS)
Records with an inconclusive call do not appear. Entries that show only a call come without a potency. Activity calls are given as the source filed them. Calls come from the whole dose curve; as a rule, active = well fitted inhibition curve with a large enough effect; inconclusive = small, poorly fitted or top-dose-only effect; inactive = flat fitted curve, though single readings scatter.

Tests used:
Experiment in all cases: qHTS profiling for inhibitors of Plasmodium falciparum proliferation (AID 504749); note: nearly all actives have a fitted effect of over 60% in size
Conditions in all cases: P. falciparum in erythrocytes, SYBR Green DNA, 72 h; series mostly up to 28.7 µM
CP291 = test system: CP291
Method in brief: (§1)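 Fluorescence of SYBR Green-bound parasite DNA, read at 485/535 nm, served as the growth measure. Infected erythrocytes were cultured with compound 72 h; artemisinin (0.29 uM) and DMSO wells defined the normalization range.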

CP297 = test system: CP297
Method in brief: as §1

CP305 = test system: CP305
Method in brief: as §1

CP315 = test system: CP315
Method in brief: as §1

CP325 = test system: CP325
Method in brief: as §1

CP329 = test system: CP329
Method in brief: as §1

DFO2036 = test system: DFO2036
Method in brief: as §1

DIV14 = test system: DIV14
Method in brief: as §1

DIV17 = test system: DIV17
Method in brief: as §1

DIV30 = test system: DIV30
Method in brief: as §1

Dd2 = test system: Dd2
Method in brief: as §1

ECU = test system: ECU
Method in brief: as §1

FAB9 = test system: FAB9
Method in brief: as §1

GB4 = test system: GB4
Method in brief: as §1

HB3 = test system: HB3
Method in brief: as §1

ICS = test system: ICS
Method in brief: as §1

JCK = test system: JCK
Method in brief: as §1

N140 = test system: N140
Method in brief: as §1

P93_24 = test system: P93_24
Method in brief: as §1

CP335 = test system: CP335
Method in brief: as §1
Potency is the fitted concentration of half-maximal effect.

Row | Structure (SMILES) | Potency (CP291) | Potency (CP297) | Potency (CP305) | Potency (CP315) | Potency (CP325) | Potency (CP329) | Potency (DFO2036) | Potency (DIV14) | Potency (DIV17) | Potency (DIV30) | Potency (Dd2) | Potency (ECU) | Potency (FAB9) | Potency (GB4) | Potency (HB3) | Potency (ICS) | Potency (JCK) | Potency (N140) | Potency (P93_24) | Potency (CP335)
1 | Nc1nc(N)c2nc(-c3ccccc3)c(N)nc2n1 | inactive | inactive | inactive | inactive | inactive | inactive | inactive | inactive | inactive | inactive | inactive | 2.82 µM (active) | 3.16 µM (active) | 1.35 µM (active) | inactive | inactive | inactive | inactive | inactive | –
2 | NC1=NCC2c3ccccc3Cc3ccccc3N12 (centres undefined) | inactive | inactive | inactive | inactive | inactive | – | inactive | – | 13.5 µM (active) | inactive | inactive | inactive | inactive | – | inactive | – | inactive | inactive | inactive | –
3 | COC(=O)[C@H]1[C@H]2C[C@@H]3c4[nH]c5cc(OC)ccc5c4CCN3C[C@H]2C[C@@H](OC(=O)c2cc(OC)c(OC)c(OC)c2)[C@@H]1OC | 15.1 µM (active) | 3.38 µM (active) | – | 16.9 µM (active) | 13.5 µM (active) | 13.5 µM (active) | – | 1.69 µM (active) | 1.51 µM (active) | 1.07 µM (active) | 12.6 µM (active) | 5.01 µM (active) | – | 13.5 µM (active) | 11.2 µM (active) | 3.55 µM (active) | – | 3.98 µM (active) | 10 µM (active) | 8.49 µM (active)
4 | CN(C)CCCN1c2ccccc2Sc2ccc(C(F)(F)F)cc21 | inactive | inactive | inactive | inactive | inactive | inactive | – | 6.75 µM (active) | 5.36 µM (active) | – | – | 12.6 µM (active) | inactive | – | inactive | 10 µM (active) | – | – | – | –
5 | C[C@]12CCC(=O)C=C1CC[C@@H]1[C@@H]2CC[C@@]2(C)[C@H]1CC[C@]2(O)C(=O)CO | inactive | inactive | inactive | inactive | inactive | inactive | inactive | inactive | inactive | inactive | inactive | inactive | inactive | inactive | inactive | – | inactive | inactive | inactive | inactive
6 | CN1CCN(C2=Nc3ccccc3Oc3ccc(Cl)cc32)CC1 | inactive | inactive | inactive | inactive | inactive | inactive | inactive | inactive | inactive | inactive | inactive | inactive | inactive | – | inactive | – | inactive | inactive | inactive | inactive
7 | CCO/C([O-])=N/c1c[n+](N2CCOCC2)no1 | inactive | inactive | inactive | inactive | – | inactive | inactive | inactive | inactive | inactive | inactive | inactive | inactive | inactive | inactive | inactive | inactive | inactive | inactive | inactive
8 | Brc1c(NC2=NCCN2)ccc2nccnc12 | inactive | inactive | inactive | inactive | inactive | inactive | inactive | – | – | inactive | inactive | – | inactive | 12 µM (active) | – | 3.98 µM (active) | inactive | – | 11.2 µM (active) | –
9 | Nc1c2c(nc3ccccc13)CCCC2O (centres undefined) | inactive | inactive | inactive | inactive | inactive | inactive | inactive | inactive | – | inactive | inactive | inactive | inactive | inactive | inactive | inactive | inactive | inactive | inactive | inactive
10 | C#CCN(C)CCCOc1ccc(Cl)cc1Cl | inactive | inactive | inactive | inactive | inactive | inactive | inactive | inactive | – | inactive | inactive | inactive | inactive | inactive | inactive | inactive | inactive | inactive | inactive | inactive
11 | CCCCNc1c(C(=O)OCC)c(C)nc2c1cnn2CC | inactive | inactive | inactive | inactive | inactive | inactive | inactive | inactive | – | inactive | inactive | inactive | inactive | inactive | inactive | – | inactive | inactive | inactive | –
12 | Cc1cc(C)c(/C=C2\C(=O)Nc3ccccc32)[nH]1 | inactive | inactive | inactive | inactive | inactive | inactive | inactive | inactive | inactive | inactive | inactive | inactive | inactive | inactive | inactive | – | inactive | inactive | inactive | inactive
13 | CCCCNc1ccc(C(=O)OCCN(C)C)cc1 | inactive | inactive | inactive | inactive | – | – | – | – | – | inactive | inactive | inactive | inactive | inactive | inactive | inactive | inactive | inactive | inactive | inactive
14 | Cc1nc2c([nH]1)c(=O)n(C)c(=O)n2Cc1ccco1 | inactive | inactive | inactive | inactive | inactive | inactive | inactive | inactive | inactive | inactive | inactive | inactive | inactive | inactive | inactive | inactive | inactive | inactive | inactive | inactive
15 | CCCOc1ccccc1-c1nc2n[nH]nc2c(=O)[nH]1 | inactive | inactive | inactive | inactive | inactive | inactive | inactive | inactive | inactive | inactive | inactive | inactive | inactive | inactive | inactive | – | inactive | inactive | inactive | –
16 | C[N+](C)(C)CCOC(N)=O | inactive | inactive | inactive | inactive | inactive | inactive | inactive | inactive | inactive | inactive | inactive | inactive | inactive | inactive | inactive | inactive | inactive | inactive | inactive | inactive
17 | CCN(CC)CCCN(c1ccccc1)C1Cc2ccccc2C1 | 7.57 µM (active) | 13.5 µM (active) | 6.75 µM (active) | – | 8.49 µM (active) | 12 µM (active) | 5.01 µM (active) | 2.13 µM (active) | 4.26 µM (active) | 8.49 µM (active) | 3.98 µM (active) | 3.98 µM (active) | 5.62 µM (active) | 6.01 µM (active) | 11.2 µM (active) | 3.55 µM (active) | 11.2 µM (active) | 5.01 µM (active) | 4.47 µM (active) | 4.78 µM (active)
18 | O=C(O)CP(=O)(O)O | inactive | inactive | inactive | inactive | inactive | inactive | inactive | inactive | inactive | inactive | inactive | inactive | inactive | inactive | inactive | inactive | inactive | inactive | inactive | inactive
19 | CC(C)NNC(=O)c1ccncc1 | inactive | inactive | inactive | inactive | inactive | inactive | 7.94 µM (active) | inactive | inactive | inactive | inactive | inactive | inactive | inactive | inactive | inactive | inactive | – | inactive | inactive
20 | CN1C[C@H](C(=O)N[C@]2(C)O[C@@]3(O)[C@@H]4CCCN4C(=O)[C@H](Cc4ccccc4)N3C2=O)C[C@@H]2c3cccc4[nH]cc(c34)C[C@H]21 | 16.9 µM (active) | 4.26 µM (active) | – | – | 12 µM (active) | – | – | 0.675 µM (active) | 0.426 µM (active) | 0.757 µM (active) | – | – | – | 6.01 µM (active) | – | – | – | – | – | 8.49 µM (active)
21 | CC(=O)Oc1cc(C(C)C)c(OCCN(C)C)cc1C | inactive | inactive | inactive | inactive | inactive | inactive | inactive | inactive | inactive | inactive | inactive | inactive | inactive | inactive | inactive | inactive | inactive | inactive | inactive | –
22 | COC(=O)[C@@H](N)Cc1ccc(O)c(O)c1 | inactive | inactive | inactive | inactive | inactive | inactive | inactive | – | – | inactive | inactive | inactive | inactive | – | inactive | inactive | inactive | inactive | inactive | –
23 | CC[N+](C)(C)c1cccc(O)c1 | inactive | inactive | inactive | inactive | inactive | inactive | inactive | inactive | – | inactive | inactive | inactive | inactive | inactive | inactive | inactive | inactive | inactive | inactive | inactive
24 | OCCN1CCN(CC/C=C2/c3ccccc3Sc3ccc(C(F)(F)F)cc32)CC1 | 9.53 µM (active) | 6.75 µM (active) | 7.57 µM (active) | – | 6.01 µM (active) | 6.75 µM (active) | – | – | 6.75 µM (active) | 8.49 µM (active) | 7.94 µM (active) | 12.6 µM (active) | – | 6.75 µM (active) | 6.31 µM (active) | 6.31 µM (active) | – | 11.2 µM (active) | 10 µM (active) | 4.26 µM (active)
